# According to PubChem BioAssay (NCATS):
# Records with an inconclusive call do not appear. Calls of active or inactive are those of the source. Unless noted, calls come from the whole dose curve; as a rule, active = well fitted curve in either direction with a large enough effect (not every such curve was filed as active); inconclusive = small, poorly fitted or top-dose-only effect, or another doubt; inactive = flat fitted curve, though single readings scatter.
# How the values were obtained:
# [1] = AP1 Signaling Pathway (AID 357); conditions: ME-180 AP-1-bla reporter, EGF-induced, beta-lactamase ratio, 5 h; at 17.2 µM (top of the series) unless noted;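 note: ME-180 reporter cells stimulated with EGF at its EC50 level; % is set by controls: 0 for no effect and ±100 for the full control effect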
# How it was run: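 AP-1-bla ME-180 cells, Opti-MEM + 0.5% dialyzed FBS, plated overnight 37 °C. Cpd titration + EC50 EGF, 5 h 37 °C. CCF4 2.5 h RT; ex 405, em 460/530 ratio → %activity, AC50.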
# [2] = target: Glucocorticoid receptor (Homo sapiens) (UniProt P04150); assay: GR-GFP Redistribution (AID 450;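 active = compounds whose dose series gives a full or clear partial fitted curve of increased nuclear translocation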; note: potency is the fitted concentration of half-maximal effect)
# Chain of Glucocorticoid receptor (Homo sapiens) (P04150 whole entry, looked up): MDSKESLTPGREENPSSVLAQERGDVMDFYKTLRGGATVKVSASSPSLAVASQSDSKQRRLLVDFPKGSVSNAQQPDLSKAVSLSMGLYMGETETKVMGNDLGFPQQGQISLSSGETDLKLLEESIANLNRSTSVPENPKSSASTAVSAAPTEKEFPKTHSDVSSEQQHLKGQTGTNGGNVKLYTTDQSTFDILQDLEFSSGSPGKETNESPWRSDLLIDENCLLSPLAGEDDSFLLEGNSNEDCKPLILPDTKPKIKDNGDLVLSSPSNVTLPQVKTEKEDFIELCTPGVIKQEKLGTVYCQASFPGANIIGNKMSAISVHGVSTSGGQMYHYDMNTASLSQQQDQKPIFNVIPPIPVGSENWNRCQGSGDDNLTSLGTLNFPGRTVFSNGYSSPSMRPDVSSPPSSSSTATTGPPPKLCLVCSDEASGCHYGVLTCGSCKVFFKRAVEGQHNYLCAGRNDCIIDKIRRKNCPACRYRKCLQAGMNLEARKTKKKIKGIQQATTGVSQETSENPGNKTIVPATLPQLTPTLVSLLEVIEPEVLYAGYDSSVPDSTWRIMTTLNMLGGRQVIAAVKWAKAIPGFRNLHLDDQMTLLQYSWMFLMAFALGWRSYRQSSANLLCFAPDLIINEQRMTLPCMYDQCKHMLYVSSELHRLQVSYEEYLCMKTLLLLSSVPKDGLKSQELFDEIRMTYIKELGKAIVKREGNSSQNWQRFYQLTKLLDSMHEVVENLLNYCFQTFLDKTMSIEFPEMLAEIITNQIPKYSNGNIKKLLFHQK
# [3] = Stat Signaling Pathway (AID 446); conditions: ME-180 SIE beta-lactamase reporter, IL-6 stimulated, 5 h;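 note: ME-180 cervical cancer cells given 40 pM IL-6 alongside compound; SIE-controlled beta-lactamase reporter measured as 460/530 nm FRET emission ratio; % is set by controls: 0 for no effect and ±100 for the full control effect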
# How it was run: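 IL-6/STAT signaling read in ME-180 cells via an SIE beta-lactamase reporter. Stimulus was 40 pM IL-6 (its AC50) for 5 hrs, so both activation and inhibition register.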
# [4] = qHTS Assay for Identification of Small Molecule Agonists for Hypoxia Response Element Signaling Pathway (AID 914; active = well fitted activation curve with a large enough effect in the signal ratio, with a control signal flat, not every such curve was filed as active; the % refers to the signal ratio; note: potency is the fitted concentration of half-maximal effect); conditions: ME-180 HRE-bla reporter, beta-lactamase ratio, CoCl2, 17 h; activation: active compounds read high
# How it was run: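 HRE-bla ME-180 cells, overnight plating in Opti-MEM with 0.5% dialyzed FBS; cpd titration + EC50 CoCl2, 17 h, 37 degrees Celsius; CCF4 2.5 h RT; 460/530 nm ratio; AC50.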
# [5] = target: Cytochrome P450 1A2 (Homo sapiens) (UniProt P05177); assay: p450-cyp1a2 (AID 410; calls by dose curve;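 note: -100% = full effect of reference inhibitor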)
# Chain of Cytochrome P450 1A2 (Homo sapiens) (P05177 whole entry, looked up): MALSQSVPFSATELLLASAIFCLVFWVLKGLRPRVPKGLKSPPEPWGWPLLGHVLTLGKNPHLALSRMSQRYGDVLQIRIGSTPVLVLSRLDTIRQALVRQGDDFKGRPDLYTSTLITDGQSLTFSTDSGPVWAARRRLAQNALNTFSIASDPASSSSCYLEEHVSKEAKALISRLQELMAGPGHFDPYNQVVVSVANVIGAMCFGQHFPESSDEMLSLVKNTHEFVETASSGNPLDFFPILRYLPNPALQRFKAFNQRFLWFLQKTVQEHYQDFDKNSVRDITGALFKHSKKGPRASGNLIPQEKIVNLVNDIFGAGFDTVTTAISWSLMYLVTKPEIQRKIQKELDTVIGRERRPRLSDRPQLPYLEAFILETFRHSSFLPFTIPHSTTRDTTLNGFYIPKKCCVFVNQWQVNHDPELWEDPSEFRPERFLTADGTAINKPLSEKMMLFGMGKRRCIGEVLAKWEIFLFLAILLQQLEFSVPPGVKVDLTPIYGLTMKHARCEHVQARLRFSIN
# How it was run: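 Human CYP1A2 (20nM) demethylated Luciferin-ME at its Km (100uM) in 100mM KPO4. After 10 min compound preincubation, NADPH regeneration ran the reaction 60 min at room temperature. Luciferin was read by luminescence, normalized to 57 uM furafylline.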
# [6] = NFAT Signaling Pathway (AID 444); conditions: Jurkat NFAT-bla M1, carbachol, beta-lactamase ratio, 5 h; at 17.2 µM (top of the series) unless noted;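 note: carbachol stimulus at about its EC50 of 1 µM final; % is set by controls: 0 for no effect and ±100 for the full control effect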
# How it was run: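 Jurkat cells with NFAT-driven β-lactamase reporter and co-expressed M1 receptor, stimulated with carbachol (final 1 uM, ~EC50), compound titration, 5 h at 37 °C. CCF4 loaded 1 h at RT; 460/530 nm ratio gave %activity and AC50.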
# [7] = target: Mitogen-activated protein kinase 10 (Mus musculus) (UniProt Q61831); assay: JNK3 AlphaScreen Assay (AID 530);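 note: kinase came from lysate of stimulated human HepG2 cells; signal reports phosphorylation of biotinylated GST-cJun 1-79 at Ser73 with 10 µM ATP; % is set by controls: 0 for no effect and ±100 for the full control effect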
# How it was run: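 qHTS format: compounds tested as titrations against IL-1beta/TNF-alpha-activated HepG2 lysate JNK3 with biotin-GST-cJun substrate and 10 uM ATP at room temperature. Loss of anti-phospho-cJun AlphaScreen signal indicates inhibition.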
# [8] = target: 3',5'-cyclic-AMP phosphodiesterase 4B (Homo sapiens) (UniProt Q07343); assay: qHTS Assay for Inhibitors of PDE-IV (AID 607; active = well fitted activation curve with a large enough effect in the main read-out, with a control signal flat, not every such curve was filed as active; note: % of control where 0% means no effect)
# Chain of 3',5'-cyclic-AMP phosphodiesterase 4B (Homo sapiens) (Q07343 whole entry, looked up): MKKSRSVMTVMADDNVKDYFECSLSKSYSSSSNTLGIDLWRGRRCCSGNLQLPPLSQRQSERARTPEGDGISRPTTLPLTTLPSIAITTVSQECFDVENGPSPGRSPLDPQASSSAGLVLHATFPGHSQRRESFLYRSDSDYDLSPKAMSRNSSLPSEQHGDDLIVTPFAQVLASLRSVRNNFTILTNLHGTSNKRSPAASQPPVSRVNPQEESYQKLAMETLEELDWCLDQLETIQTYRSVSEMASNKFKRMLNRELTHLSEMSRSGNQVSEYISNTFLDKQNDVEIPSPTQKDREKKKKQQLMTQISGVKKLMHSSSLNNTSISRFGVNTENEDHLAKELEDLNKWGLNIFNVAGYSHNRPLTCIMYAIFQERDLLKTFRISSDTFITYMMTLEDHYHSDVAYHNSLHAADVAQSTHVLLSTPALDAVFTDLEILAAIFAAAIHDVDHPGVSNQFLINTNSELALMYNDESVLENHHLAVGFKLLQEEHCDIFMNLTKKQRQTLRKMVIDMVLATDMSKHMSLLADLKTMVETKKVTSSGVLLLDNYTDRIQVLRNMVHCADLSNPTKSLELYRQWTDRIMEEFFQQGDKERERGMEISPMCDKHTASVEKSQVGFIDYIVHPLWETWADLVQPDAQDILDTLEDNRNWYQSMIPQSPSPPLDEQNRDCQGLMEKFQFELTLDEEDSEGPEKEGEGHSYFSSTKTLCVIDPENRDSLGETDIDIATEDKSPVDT
# How it was run: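 Live HEK293 cells with a modified cyclic nucleotide-gated (CNG) channel report intracellular cAMP via membrane-potential dye fluorescence (ex 535/em 590 nm). Endogenous PDE-IV was targeted. Compounds were tested at up to 22.9 uM final; RO 20-1724 100 uM served as control.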
# [9] = target: Guanine nucleotide-binding protein G(i) subunit alpha-1 (Homo sapiens) (UniProt P63096); assay: qHTS Assay for Inhibitors of RGS12 GoLoco Motif Activity (Green Fluorophore) (AID 879; active = well fitted curve in the direction sought with a large enough effect; an effect the other way counts as inactive or inconclusive;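 note: 0% = labeled peptide with Gαi1 and full inhibition = labeled peptide alone without protein; negative values mean loss of peptide binding seen as reduced polarization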)
# Chain of Guanine nucleotide-binding protein G(i) subunit alpha-1 (Homo sapiens) (P63096 whole entry, looked up): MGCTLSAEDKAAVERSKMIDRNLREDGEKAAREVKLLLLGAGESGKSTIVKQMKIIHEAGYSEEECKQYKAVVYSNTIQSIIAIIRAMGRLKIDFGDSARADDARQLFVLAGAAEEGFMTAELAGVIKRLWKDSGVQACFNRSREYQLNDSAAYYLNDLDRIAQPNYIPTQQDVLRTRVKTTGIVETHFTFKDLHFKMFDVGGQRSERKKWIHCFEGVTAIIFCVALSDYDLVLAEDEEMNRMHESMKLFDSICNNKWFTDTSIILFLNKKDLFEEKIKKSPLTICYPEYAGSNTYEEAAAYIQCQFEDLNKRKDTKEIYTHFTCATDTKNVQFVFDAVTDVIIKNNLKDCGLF
# How it was run: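 Fluorescence polarization assay: 50 nM Gαi1 with 10 nM FITC-labeled RGS12 GoLoco peptide in 10 mM Tris pH 7.5, 150 mM NaCl, 0.1 mM GDP, 0.05% NP40, 10 min at room temperature with compound.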
# [10] = target: Cytochrome P450 2C9 (Homo sapiens) (UniProt P11712); assay: qHTS Assay for Inhibitors and Substrates of Cytochrome P450 2C9 (AID 883; active = well fitted curve in the direction sought with a large enough effect; an effect the other way counts as inactive or inconclusive; note: potency is the fitted concentration of half-maximal effect; nearly all actives have a fitted effect of over 60% in size)
# Chain of Cytochrome P450 2C9 (Homo sapiens) (P11712 whole entry, looked up): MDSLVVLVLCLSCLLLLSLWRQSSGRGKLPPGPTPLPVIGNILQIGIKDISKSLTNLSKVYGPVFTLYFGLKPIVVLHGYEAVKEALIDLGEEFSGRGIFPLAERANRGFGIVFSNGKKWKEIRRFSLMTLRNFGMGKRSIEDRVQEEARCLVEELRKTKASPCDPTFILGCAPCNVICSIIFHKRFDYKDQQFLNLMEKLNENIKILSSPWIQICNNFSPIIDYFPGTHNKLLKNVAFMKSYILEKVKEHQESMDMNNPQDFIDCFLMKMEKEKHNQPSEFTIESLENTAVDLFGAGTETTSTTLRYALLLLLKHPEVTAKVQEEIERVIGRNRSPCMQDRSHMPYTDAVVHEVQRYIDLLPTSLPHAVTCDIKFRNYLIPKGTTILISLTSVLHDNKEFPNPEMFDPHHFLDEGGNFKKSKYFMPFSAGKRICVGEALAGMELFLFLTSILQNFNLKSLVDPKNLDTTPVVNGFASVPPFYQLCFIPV
# How it was run: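 10nM CYP2C9 + 100uM Luciferin-H (=KM), 25mM KPO4; cpd 10 min 37C; NADPH regen, 60 min 37C; stop/detect with P450 Glo-Buffer 20 min; luminescence. Norm. to 57uM sulphaphenazole as full inhibition.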
# [11] = qHTS Assay for Identification of Small Molecule Antagonists for NFkB Signaling Pathway (AID 895; active = well fitted inhibition curve with a large enough effect in the signal ratio, with a control signal flat, not every such curve was filed as active; the % refers to the signal ratio; note: % is set by controls: 0 for no effect and ±100 for the full control effect)
# How it was run: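 ME-180 NFkB-bla cells (beta-lactamase under NFkB response element), plated overnight, treated with compound then 10 pM TNF alpha (about EC50) for 5 hrs at 37 C. LiveBLAzer FRET read at 460/530 nm emission, 405 nm excitation.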
# [12] = target: Pyruvate kinase (Leishmania mexicana) (UniProt Q27686); assay: qHTS Validation Assay for Inhibitors of Leishmania Mexicana Pyruvate Kinase (AID 945; active = well fitted curve in the direction sought with a large enough effect; an effect the other way counts as inactive or inconclusive;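 note: 0% = DMSO only neutral control wells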)
# Chain of Pyruvate kinase (Leishmania mexicana) (Q27686 2-499 E452W): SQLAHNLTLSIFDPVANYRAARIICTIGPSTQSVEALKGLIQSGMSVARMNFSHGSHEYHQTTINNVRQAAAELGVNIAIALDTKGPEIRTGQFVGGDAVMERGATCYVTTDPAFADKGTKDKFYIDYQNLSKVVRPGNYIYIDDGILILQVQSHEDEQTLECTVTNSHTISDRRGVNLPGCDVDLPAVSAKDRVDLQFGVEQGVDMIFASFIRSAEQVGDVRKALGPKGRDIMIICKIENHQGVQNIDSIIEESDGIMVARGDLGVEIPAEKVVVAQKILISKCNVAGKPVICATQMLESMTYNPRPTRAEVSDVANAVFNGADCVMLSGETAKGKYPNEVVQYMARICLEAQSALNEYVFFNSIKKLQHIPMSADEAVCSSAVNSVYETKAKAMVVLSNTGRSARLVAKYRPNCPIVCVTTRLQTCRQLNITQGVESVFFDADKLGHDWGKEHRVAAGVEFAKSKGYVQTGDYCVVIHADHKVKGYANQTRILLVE
# How it was run: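 Luminescent ATP detection (PKLight) after a 1 h room-temperature reaction of 0.2 nM LmPYK E451W mutant with 0.5 mM PEP and 0.1 mM ADP at pH 7.2. Activity is normalized to DMSO-only control wells.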
# [13] = target: Pyruvate kinase PKM (Homo sapiens) (UniProt P14618); assay: qHTS Assay for Activators of Human Muscle Pyruvate Kinase (AID 954; active = well fitted curve in the direction sought with a large enough effect, not every such curve was filed as active;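 note: 0% = uninhibited enzyme and -100% = no enzyme or full thiadiazolimine inhibition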)
# Chain of Pyruvate kinase PKM (Homo sapiens) (P14618 whole entry, looked up): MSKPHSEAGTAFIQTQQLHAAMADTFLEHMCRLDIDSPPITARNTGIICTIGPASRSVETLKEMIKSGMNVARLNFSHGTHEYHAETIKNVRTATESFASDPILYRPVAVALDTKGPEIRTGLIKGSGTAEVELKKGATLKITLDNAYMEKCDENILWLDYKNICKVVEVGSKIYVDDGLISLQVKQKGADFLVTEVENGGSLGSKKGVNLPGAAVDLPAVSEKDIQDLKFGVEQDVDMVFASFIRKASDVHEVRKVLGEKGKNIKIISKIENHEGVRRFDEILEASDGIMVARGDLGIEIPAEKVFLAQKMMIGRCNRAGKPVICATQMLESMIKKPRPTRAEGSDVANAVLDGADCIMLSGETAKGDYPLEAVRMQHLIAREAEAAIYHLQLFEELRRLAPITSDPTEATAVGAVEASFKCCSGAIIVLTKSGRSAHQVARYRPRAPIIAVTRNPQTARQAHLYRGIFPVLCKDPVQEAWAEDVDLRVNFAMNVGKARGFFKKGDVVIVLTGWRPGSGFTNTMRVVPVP
# How it was run: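 Enzyme was run at intermediate activity so both inhibitors and activators could be detected. ATP formed from ADP and PEP by 0.1 nM human PKM2 during a 1 h room-temperature incubation was quantified by coupled luciferase luminescence.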
# [14] = target: Alpha-galactosidase A (Homo sapiens) (UniProt P06280); assay: Counterscreen for Glucocerebrosidase Inhibitors: qHTS Assay for Human alpha-Galactosidase at pH 4.5 (AID 992; active = well fitted curve in the direction sought with a large enough effect; an effect the other way counts as inactive or inconclusive; note: 0% is about no effect)
# Chain of Alpha-galactosidase A (Homo sapiens) (P06280 whole entry, looked up): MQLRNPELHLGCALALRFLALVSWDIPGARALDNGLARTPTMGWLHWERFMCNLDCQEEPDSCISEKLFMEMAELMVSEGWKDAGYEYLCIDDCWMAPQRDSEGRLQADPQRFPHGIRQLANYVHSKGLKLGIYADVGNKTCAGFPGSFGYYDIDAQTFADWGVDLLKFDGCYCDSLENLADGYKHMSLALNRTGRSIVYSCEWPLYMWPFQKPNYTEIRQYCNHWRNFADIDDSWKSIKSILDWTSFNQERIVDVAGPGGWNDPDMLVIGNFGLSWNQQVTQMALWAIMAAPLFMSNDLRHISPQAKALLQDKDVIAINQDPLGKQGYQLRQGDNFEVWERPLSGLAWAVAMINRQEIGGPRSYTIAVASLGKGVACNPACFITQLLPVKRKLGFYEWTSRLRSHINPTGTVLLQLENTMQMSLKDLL
# How it was run: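 Read-out is 4-methylumbelliferone fluorescence (365 nm excitation, 440 nm emission) after a pH 10 NaOH/glycine stop. Reactions held 2 nM enzyme and 80 uM substrate at pH 4.5 for 20 min at room temperature.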
# [15] = target: Tumor susceptibility gene 101 protein (Homo sapiens) (UniProt Q99816); assay: qHTS Assay for Iinhibitors of HIV-1 Budding by Blocking the Interaction of PTAP/TSG101: Hit Validation (AID 651600; active = well fitted curve in the direction sought with a large enough effect; an effect the other way counts as inactive or inconclusive; note: potency is the fitted concentration of half-maximal effect; nearly all actives have a fitted effect of over 70% in size)
# Chain of Tumor susceptibility gene 101 protein (Homo sapiens) (Q99816 whole entry, looked up, the tested form may be a part): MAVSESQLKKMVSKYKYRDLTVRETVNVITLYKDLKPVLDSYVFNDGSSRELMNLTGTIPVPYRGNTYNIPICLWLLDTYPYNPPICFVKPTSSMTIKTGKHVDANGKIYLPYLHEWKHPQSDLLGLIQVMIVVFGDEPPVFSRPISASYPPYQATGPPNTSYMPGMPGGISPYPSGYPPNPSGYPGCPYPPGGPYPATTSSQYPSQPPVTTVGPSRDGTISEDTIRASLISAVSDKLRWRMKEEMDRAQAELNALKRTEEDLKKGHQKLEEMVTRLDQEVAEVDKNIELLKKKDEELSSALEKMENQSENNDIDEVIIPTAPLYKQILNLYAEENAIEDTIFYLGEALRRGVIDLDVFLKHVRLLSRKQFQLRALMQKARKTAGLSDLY
# How it was run: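 FITC-PTAP peptide (50 nM final) binding to Tsg101 binding domain (10 uM final) was measured by polarization after 20 min at r.t. with compounds, in 10 mM HEPES pH 7.5 buffer with 0.15 M NaCl and 0.01% Tween 20.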
smiles,measurement,setting,value
N#CC1=C(SCC(=O)c2ccc(Br)cc2)NC2=C(C(=O)CCC2)C1c1ccco1 (configuration not stated),"activity change, negative = inhibition",[1],-81.5% (active)
same,Potency,[2],> 20.6 µM (inactive)
COc1ccc(/C(O)=C2\C(=O)C(=O)N(c3cc(C)on3)C2c2ccccc2OC)cc1 (configuration not stated),"activity change, negative = inhibition",[1],-12.4% (inactive)
same,Potency,[2],> 20.6 µM (inactive)
Cc1ccnc(N2CCN(c3cc(C)c(C#N)c4nc5ccccc5n34)CC2)c1,"activity change, negative = inhibition",[1],22.1% (inactive)
same,Potency,[2],> 20.6 µM (inactive)
c1ccc(CN2CCN(c3ncnc4c3[nH]c3ccccc34)CC2)cc1,"activity change, negative = inhibition",[1],-15.1% (inactive)
same,Potency,[2],> 20.6 µM (inactive)
Cc1cc(C)n(CC(=O)N2c3ccccc3Sc3ccccc32)n1,"activity change, negative = inhibition",[1],-8.25% (inactive)
same,Potency,[2],> 20.6 µM (inactive)
CCCCn1cnc2c(c1=O)c1nc3ccccc3nc1n2Cc1ccc2c(c1)OCO2,"activity change, negative = inhibition",[1],29.8% (inactive)
same,"activity, negative = inhibition",[3]; at 17.2 µM (top of the series) unless noted,10.3% (inactive)
same,Potency,[2],> 20.6 µM (inactive)
same,Potency,[4],12.6 µM (active)
CCSc1nnc(NC(=O)C(CC)(C(F)(F)F)C(F)(F)F)s1,"activity change, negative = inhibition",[1],-19% (inactive)
same,Potency,[2],> 20.6 µM (inactive)
Cc1ccc2[nH]c3c(N4CCCCCC4)ncnc3c2c1,"activity change, negative = inhibition",[1],-20.6% (inactive)
same,Potency,[2],> 20.6 µM (inactive)
N#CC1=C(N)C(C#N)(C#N)[C@H](c2ccncc2)[C@H]2CN(C(=O)OCc3ccccc3)CC=C12,"activity change, negative = inhibition",[1],-27.2% (inactive)
same,Potency,[2],> 20.6 µM (inactive)
N#CC(C#N)C(c1ccsc1)c1c(-c2ccccc2)[nH][nH]c1=O (configuration not stated),"activity change, negative = inhibition",[1],-20.2% (inactive)
same,Potency,[2],> 20.6 µM (inactive)
CC(C)(C)c1nnc2sc(SCC(=O)c3ccccc3)nn2c1=O,"activity change, negative = inhibition",[1],2.49% (inactive)
same,Potency,[2],> 20.6 µM (inactive)
CC(C)C[C@H]1C(=O)N2CCC[C@H]2[C@]2(O)O[C@](NC(=O)[C@@H]3C=C4c5cccc6[nH]c(Br)c(c56)CC4N(C)C3)(C(C)C)C(=O)N12 (some centres not stated),"activity change, negative = inhibition",[1],-20.7% (inactive)
same,Potency,[2],> 20.6 µM (inactive)
CC(C)N1CC=C2C(C#N)=C(N)C(C#N)(C#N)C(c3ccccc3)C2C1 (configuration not stated),"activity change, negative = inhibition",[1],26.3% (inactive)
same,Potency,[2],> 20.6 µM (inactive)
COc1ccc(N(CN2C(=O)C3C4C=CC(C4)C3C2=O)C(=O)c2ccco2)cc1 (configuration not stated),"activity change, negative = inhibition",[1],-8.5% (inactive)
same,Potency,[2],> 20.6 µM (inactive)
CCOC(=O)c1ccc(N=Cc2nc(-c3ccccc3)oc2OC(C)=O)cc1,"activity change, negative = inhibition",[1],-16.3% (inactive)
same,Potency,[2],> 20.6 µM (inactive)
COc1cc([C@H]2c3cc4c(cc3[C@@H](O)[C@@H]3COC(=O)[C@H]23)OCO4)cc(OC)c1OC,Potency,[5],inactive
same,"activity change, negative = inhibition",[6],-22.1% [at 38 µM] (inactive)
same,"activity, negative = inhibition",[3]; at 17.2 µM (top of the series),16.9% (inactive)
same,"activity, negative = inhibition",[3]; at 38 µM (top of the series),-4.5% (inactive)
same,Potency,[7],inactive
same,Potency,[8],inactive
same,outcome,[9],inactive
same,Potency,[10],6.31 µM (active)
same,Potency,[11],inactive
same,Potency,[12],inactive
same,outcome,[13],inactive
same,outcome,[14],inactive
CCN1CC=C2C(C#N)=C(N)C(C#N)(C#N)[C@H](c3cccc(OC)c3OC)[C@H]2C1,"activity change, negative = inhibition",[1],9.63% (inactive)
same,Potency,[2],> 20.6 µM (inactive)
same,Potency,[15],29.1 µM (active)
